Activity calls are given as the source filed them.

A short description of assay [1]: E. coli DRC41 culture turbidity changes, primary screen, E. coli filamentation inducer project, strain DRC41, OD650, 48 h (AID 1152).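 Note: E. coli MC1000 strain DRC41 lacking acrAB efflux pump and sulA.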 To be noted: E. coli DRC41 (acrAB sulA), higher = more signal, called active from +8 up or from −8 down.
A short description of assay [2]: small-molecule binders of probe aLefty1, primary screen, biochemical, small-molecule microarray, 635/667 nm fluorescence (AID 1153).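 Note: score merges spot fluorescence with signal-to-noise ratio from the scanned slide images.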 Conditions: higher = more signal.
Assay [3] in a line: PSAC antagonists in infected red cells, primary screen, cell-based, P. falciparum Indochina, OD700, 1 h (AID 1154). Conditions: P. falciparum Indochina infected RBC osmotic lysis, higher = more signal, called active from +8 up or from −8 down.
Assay [4] in a line: PSAC antagonists in infected red cells, primary screen, cell-based, P. falciparum Indochina, OD700, 2 h (AID 1155).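 Note: lysis reports solute entry through the parasite surface anion channel PSAC; channel blockers reduce lysis of infected cells.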 Conditions: P. falciparum Indochina infected erythrocytes, osmotic lysis OD700; higher = more signal, called active from +8 up or from −8 down.
Assay [5] is described as follows: osmotic lysis modulators in infected erythrocytes, primary screen, PSAC antagonist project, cell-based, P. falciparum Indochina, OD700, 3 h (AID 1156). To be noted: higher = more signal, called active from +8 up or from −8 down.
The nature of assay [6]: PSAC antagonists in infected red cells, primary screen, cell-based, P. falciparum Indochina, OD700, 18 h (AID 1157). Conditions: P. falciparum Indochina infected erythrocytes, osmotic lysis OD700, 18 h; higher = more signal, called active from +8 up or from −8 down.
The nature of assay [7]: modulators of S6 phosphorylation in cells, primary screen, cell-based, A549, cytoblot, luminescence, serum-stimulated (AID 1158).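 Note: serum-stimulated A549 lung adenocarcinoma cells; signal is phosphorylated S6 detected by cytoblot immunostaining with HRP secondary.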 To be noted: A549 phospho-S6 cytoblot, 5 h, higher = more signal.
Assay [8] deals with NADPH oxidase 2 (Homo sapiens) (UniProt P04839). Kind of assay: NOX2-dependent H2O2 signal modulators, primary screen, NOX inhibitor project, cell-based, HEK293-NOX2, PMA-stimulated, Amplex Red fluorescence (AID 1159). Note: test concentration not given here. Conditions: 45 min, higher = more signal, called active from +8 up or from −8 down.
Sequence of NADPH oxidase 2 (Homo sapiens) (P04839 whole entry, looked up): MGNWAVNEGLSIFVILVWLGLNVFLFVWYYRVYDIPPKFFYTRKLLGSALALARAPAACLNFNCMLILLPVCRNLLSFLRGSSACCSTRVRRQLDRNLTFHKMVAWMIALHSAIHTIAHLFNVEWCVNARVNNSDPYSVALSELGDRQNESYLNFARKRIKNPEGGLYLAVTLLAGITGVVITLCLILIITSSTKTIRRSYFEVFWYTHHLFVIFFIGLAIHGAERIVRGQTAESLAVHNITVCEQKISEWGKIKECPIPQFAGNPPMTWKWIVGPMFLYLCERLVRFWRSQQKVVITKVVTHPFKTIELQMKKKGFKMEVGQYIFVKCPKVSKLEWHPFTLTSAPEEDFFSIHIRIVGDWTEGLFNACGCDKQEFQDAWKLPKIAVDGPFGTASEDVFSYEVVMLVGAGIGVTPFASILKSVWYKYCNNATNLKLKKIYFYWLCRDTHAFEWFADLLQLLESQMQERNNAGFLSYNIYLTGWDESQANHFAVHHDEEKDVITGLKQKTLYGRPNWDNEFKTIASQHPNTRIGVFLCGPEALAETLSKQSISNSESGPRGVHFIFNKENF
Assay [9] deals with NADPH oxidase 4 (Homo sapiens) (UniProt Q9NPH5). Description: NOX4-dependent H2O2 signal modulators, primary screen, NOX inhibitor project, cell-based, HEK293-NOX4, tetracycline-induced, Amplex Red fluorescence (AID 1160). To be noted: 45 min, higher = more signal, called active from +8 up or from −8 down.
Sequence of NADPH oxidase 4 (Homo sapiens) (Q9NPH5 whole entry, looked up): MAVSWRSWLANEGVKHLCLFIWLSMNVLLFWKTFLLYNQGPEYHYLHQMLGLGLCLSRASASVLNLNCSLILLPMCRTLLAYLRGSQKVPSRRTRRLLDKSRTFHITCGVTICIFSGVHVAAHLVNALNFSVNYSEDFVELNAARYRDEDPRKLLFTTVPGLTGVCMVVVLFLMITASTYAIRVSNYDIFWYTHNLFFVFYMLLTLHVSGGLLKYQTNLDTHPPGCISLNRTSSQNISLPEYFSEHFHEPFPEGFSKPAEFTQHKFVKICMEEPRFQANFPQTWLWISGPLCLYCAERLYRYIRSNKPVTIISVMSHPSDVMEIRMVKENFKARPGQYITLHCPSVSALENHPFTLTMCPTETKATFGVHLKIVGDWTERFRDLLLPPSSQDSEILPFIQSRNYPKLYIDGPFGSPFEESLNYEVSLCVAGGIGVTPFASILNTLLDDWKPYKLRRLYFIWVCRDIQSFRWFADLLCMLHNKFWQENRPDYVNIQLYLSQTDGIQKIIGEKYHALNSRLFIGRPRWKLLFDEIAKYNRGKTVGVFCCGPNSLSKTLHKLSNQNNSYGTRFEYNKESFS
In assay [10] the target is NADPH oxidase 5 (Homo sapiens) (UniProt Q96PH1). Description: NOX5-dependent H2O2 signal modulators, primary screen, NOX inhibitor project, cell-based, HEK293-NOX5, Amplex Red fluorescence (AID 1161). Conditions: HEK293-NOX5, ionomycin, 45 min, higher = more signal.
Sequence of NADPH oxidase 5 (Homo sapiens) (Q96PH1 whole entry, looked up): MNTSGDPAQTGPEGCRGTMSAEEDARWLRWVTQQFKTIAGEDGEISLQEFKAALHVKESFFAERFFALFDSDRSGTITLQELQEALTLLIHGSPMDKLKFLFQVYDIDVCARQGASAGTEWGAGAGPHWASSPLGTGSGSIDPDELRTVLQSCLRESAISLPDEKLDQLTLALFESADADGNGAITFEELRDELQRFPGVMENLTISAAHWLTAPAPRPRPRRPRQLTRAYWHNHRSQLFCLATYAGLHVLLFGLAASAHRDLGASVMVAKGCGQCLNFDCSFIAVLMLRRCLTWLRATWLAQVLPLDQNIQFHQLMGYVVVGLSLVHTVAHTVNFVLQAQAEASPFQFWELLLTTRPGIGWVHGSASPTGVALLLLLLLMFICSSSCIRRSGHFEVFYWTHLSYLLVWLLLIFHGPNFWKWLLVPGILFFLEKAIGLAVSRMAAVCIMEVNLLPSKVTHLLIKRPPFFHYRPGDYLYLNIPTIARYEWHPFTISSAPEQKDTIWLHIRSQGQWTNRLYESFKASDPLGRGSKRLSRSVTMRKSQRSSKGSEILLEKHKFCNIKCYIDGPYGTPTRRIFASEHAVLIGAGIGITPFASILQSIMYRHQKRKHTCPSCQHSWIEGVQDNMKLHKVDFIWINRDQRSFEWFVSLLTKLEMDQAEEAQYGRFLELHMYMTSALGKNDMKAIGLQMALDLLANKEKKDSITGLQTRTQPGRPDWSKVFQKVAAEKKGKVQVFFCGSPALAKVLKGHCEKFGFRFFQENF
Assay [11] can be described thus: A549 cell viability effects, profiling panel, calcein-AM fluorescence, 48 h, basal (AID 1162). Note: test concentration not given here. Conditions: higher = more signal.
Assay [12] in a line: adipocyte viability effects, profiling panel, cell-based, 3T3-L1 adipocytes, calcein-AM fluorescence, 48 h, basal (AID 1163). Note: test concentration not given here. To be noted: 3T3-L1 adipocytes viability, higher = more signal.
Assay [13] can be described thus: HepG2 cell viability effects, profiling panel, calcein-AM fluorescence, 48 h, basal (AID 1164). Note: test concentration not given here. To be noted: higher = more signal.
Assay [14] in a line: MM1S cell viability effects, profiling panel, calcein-AM fluorescence, 48 h, basal (AID 1165).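 Note: viability of MM1S multiple myeloma cells under basal unstimulated conditions; test concentration not given here.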 Conditions: higher = more signal.
Assay [15] can be described thus: basal RPMI8226 viability, no added stimulus, profiling panel, cell-based, calcein-AM fluorescence, 48 h, PK04 Diversity Set (AID 1166).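 Note: cells grown under basal conditions without added stimulus; test concentration not given here.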 Conditions: RPMI8226 myeloma viability, higher = more signal.
Assay [16] in a line: basal HepG2 mitochondrial membrane potential changes, profiling panel, cell-based, JC-1 fluorescence, 24 h, 100 nL compound (AID 1167). Note: test concentration not given here. Conditions: higher = more signal.
The nature of assay [17]: basal 3T3-L1 adipocyte mitochondrial potential changes, profiling panel, cell-based, JC-1 fluorescence, 3T3-L1 adipocytes, 24 h, 100 nL compound (AID 1168). Note: test concentration not given here. Conditions: JC-1 mitochondrial fluorescence, higher = more signal, called active from +8 up or from −8 down.
Assay [18] is described as follows: basal RPMI8226 mitochondrial membrane potential changes, profiling panel, cell-based, JC-1 fluorescence, 24 h, 100 nL compound (AID 1169). Note: test concentration not given here. To be noted: RPMI8226 myeloma, JC-1 mitochondrial potential fluorescence, higher = more signal.
A short description of assay [19]: basal MM1S mitochondrial membrane potential changes, profiling panel, cell-based, JC-1 fluorescence, 24 h, 100 nL compound (AID 1170). Note: test concentration not given here. Conditions: higher = more signal.
Assay [20] is described as follows: A549 lung cancer cell viability effects, profiling panel, resazurin fluorescence, 24 h, PK04 Diversity Set (AID 1171). Note: test concentration not given here. Conditions: higher = more signal, called active from +8 up or from −8 down.

`CC(C)(C)OC(=O)CC[C@@]1(C(=O)NCC(O)CO)N=C(c2ccc(OCCCO)cc2)O[C@@H]1c1ccccc1` (stereo not given in full): the z-score in assay [1] was -0.0744 (inactive); in assay [3], 20.4 (active); in [4], 2.42 (inactive); in [5] it was 0.384 (inactive); in assay [6] it was 0.519 (inactive); in assay [7] it was 0.0391. The z-score in assay [8] was 0.0533 (inactive); in assay [9], 0.626 (inactive); in assay [10], 1.45; in assay [11], -0.0139; in assay [12], -1.09; in assay [13], 1.92. The z-score in assay [14] is -0.607; in assay [15], -0.0321; in assay [16], 1.93; in assay [17], -0.144 (inactive); in assay [18], -0.0607; in assay [19], -0.844. Besides, the z-score in assay [20] was -0.387 (inactive). Besides, the composite z-score in assay [2] came out at 0.0004.

Regarding `COc1cc(CO)cc(I)c1O[C@H]1C=C(C(=O)NCCO)C[C@@H](N(CCc2cccc(F)c2)C(=O)CCC2CCCC2)[C@@H]1O`, the z-score in assay [1] is -0.429 (inactive); in [3], 16.3 (active); in [4] it was 3.94 (inactive); in assay [5], 4.42 (inactive); in [6], 1.53 (inactive); in assay [7], -0.165. For the same molecule, the z-score in [8] was 1.47 (inactive); in [9], 0.145 (inactive); in [10] it was -2.23; in assay [11] it was -1.5; in assay [12], 2.06; in assay [13], -2.23. In addition, the z-score in [14] is -3.19; in [15] it was -4.28; in assay [16], -1.09; in assay [17], 0.525 (inactive); in assay [18] it was -1.2; in [19] it was -1.96. In [20], the z-score is -2.26 (inactive). This molecule came in with a composite z-score in assay [2] of 0.437.

For the molecule `COC(=O)[C@@]1(Cc2ccc(OC)cc2)[C@H]2c3cc(C(=O)N4CCCC4)n(C[C@H](O)CO)c3C[C@H]2CN1C(=O)c1ccccc1`, the z-score in assay [1] was -0.599 (inactive); in assay [3], 1.24 (inactive); in assay [4], -0.478 (inactive); in [5], 0.425 (inactive); in [6] it was 0.201 (inactive); in assay [7], 0.245. Further, the z-score in assay [8] is 0.4 (inactive); in assay [9] it was 0.18 (inactive); in assay [10] it was -3.78; in assay [11], -0.892; in assay [12] it was -0.113; in assay [13], 0.255. For the same molecule, the z-score is -1.05 in [14]; 0.197 in [15]; 1.76 in [16]; 0.585 (inactive) in [17]; 0.933 in assay [18]; -1.03 in assay [19]. Also, the z-score in assay [20] is 0.336 (inactive). In assay [2], this molecule returned a composite z-score of 0.132.

Consider `COc1ccc([Si](C)(C)[C@H]2[C@H](CC(=O)N(CCO)Cc3ccccc3)O[C@@]3(C(=O)N(Cc4cccc(N5C(=O)c6cccc7cccc5c67)c4)c4ccccc43)[C@@H]2C)cc1`, for which the z-score was 1.33 (inactive) in assay [1]; 13.2 (active) in [3]; 0.787 (inactive) in assay [4]; -0.924 (inactive) in [5]; -0.34 (inactive) in assay [6]; 2.67 in assay [7]. For the same molecule, the z-score in assay [8] was 0.38 (inactive); in assay [9] it was 0.39 (inactive); in assay [10], 1.83; in [11], -0.191; in [12] it was 0.996; in assay [13], -1.5. In addition, the z-score in [14] is -0.883; in assay [15], -4.29; in assay [16], 0.0381; in [17], 2.83 (inactive); in assay [18] it was -1.06; in assay [19], -1.08. The z-score in assay [20] is -2.32 (inactive). In assay [2], the composite z-score is -0.0507.

Take `CCCCCCCCCCC(O)C1C=CC2C(=O)N(c3ccccc3)C(=O)C2N1Nc1ccc([N+](=O)[O-])cc1` (stereo not given): the z-score was -1.14 (inactive) in assay [1]; 5.24 (inactive) in [3]; 2.56 (inactive) in assay [4]; -1.8 (inactive) in assay [5]; 2.11 (inactive) in assay [6]; -0.235 in assay [7]. Further, the z-score is 0.309 (inactive) in assay [8]; -0.243 (inactive) in assay [9]; 0.627 in assay [10]; -2.28 in assay [11]; -0.581 in assay [12]; -1.82 in assay [13]. The z-score in assay [14] was -3.31; in [15], -4.22; in assay [16], -2.87; in [17] it was 0.656 (inactive); in assay [18], -1.13; in assay [19], -1.66. Further, the z-score in assay [20] was 0.381 (inactive). The composite z-score in assay [2] worked out at 0.315.

Consider `CN(C)CCCC[C@@H]1NC(=O)[C@H]2C[C@@H](C(=O)NCCCCCNC(=O)CS)[C@@H](c3ccc(O)cc3)N2C1=O`, for which the z-score in assay [1] was 0.445 (inactive); in assay [3], 0.93 (inactive); in assay [4], 0.683 (inactive); in assay [5] it was -0.988 (inactive); in [6] it was 0.153 (inactive); in assay [7] it was -0.0137. Also, the z-score in assay [8] is 0.394 (inactive); in [9], -0.265 (inactive); in assay [10], 0.877; in assay [11], -0.294; in [12] it was -0.478; in [13] it was -0.0888. Also, the z-score was 0.201 in [14]; -0.285 in [15]; 1.68 in assay [16]; -0.143 (inactive) in [17]; -0.319 in assay [18]; 0.543 in [19]. Moreover, the z-score in assay [20] was -0.358 (inactive). The composite z-score in [2] was -0.0196.

Take `C=CCOC(=O)[C@@H]1[C@H]2C(=O)O[C@H](c3ccccc3)[C@H](c3ccccc3)N2[C@H](c2ccc(OCCOC(=O)[C@H]3C[C@H]4C(=O)N[C@@H](CCCC[N+](C)(C)C)C(=O)N4[C@H]3c3cccc(OCCO)c3)cc2)[C@@]12C(=O)Nc1ccc(I)cc12`: the z-score in [1] was -0.398 (inactive); in assay [3], 7.62 (inactive); in assay [4], 2.35 (inactive); in assay [5] it was 1.59 (inactive); in assay [6], 1.28 (inactive); in assay [7], 0.0621. Moreover, the z-score in [8] is 1.68 (inactive); in [9], 0.615 (inactive); in assay [10] it was 1.33; in assay [11], -0.299; in [12] it was 0.194; in assay [13], -0.872. In addition, the z-score was -0.135 in [14]; 0.437 in [15]; -0.984 in assay [16]; 1.07 (inactive) in [17]; -0.742 in assay [18]; -1.24 in assay [19]. The z-score in [20] was -0.166 (inactive). In assay [2], this molecule gave a composite z-score of 0.173.

In the case of `O=C(NCCN1CCOCC1)[C@@H]1c2ccccc2C(=O)N(Cc2cc(F)cc(C(F)(F)F)c2)[C@H]1c1ccc(CO)cc1`, the z-score in [1] was -0.61 (inactive); in [3] it was 3.37 (inactive); in [4], 0.298 (inactive); in assay [5], 0.884 (inactive); in assay [6] it was 0.0839 (inactive); in [7] it was -0.287. The z-score is 1.44 (inactive) in assay [8]; 1.12 (inactive) in assay [9]; 2 in assay [10]; 1.22 in assay [11]; 0.767 in [12]; 1.2 in assay [13]. Further, the z-score was 0.34 in assay [14]; -0.671 in assay [15]; 1.97 in assay [16]; 0.13 (inactive) in [17]; 0.738 in assay [18]; -0.119 in [19]. For the same molecule, the z-score in assay [20] is 0.935 (inactive). Besides, the composite z-score in [2] is -0.0492.

Turning to `CN1C(=O)C2C=CC(C(O)C=Cc3ccc([N+](=O)[O-])cc3)N(N3CCCCC3)C2C1=O` (stereo not given), the z-score in assay [1] was -1.54 (inactive); in [3], 2.72 (inactive); in assay [4] it was 0.962 (inactive); in [5] it was 0.714 (inactive); in assay [6] it was 1.02 (inactive); in assay [7] it was -0.9. The z-score in [8] was -0.542 (inactive); in assay [9], -0.397 (inactive); in assay [10], -1.25; in assay [11], -1.1; in assay [12], -1.15; in assay [13], -0.382. Besides, the z-score in [14] is -0.351; in assay [15] it was 0.107; in assay [16], -1.77; in assay [17], -1.31 (inactive); in assay [18], -0.834; in assay [19], -0.4. Further, in assay [20], the z-score was -0.244 (inactive). The molecule also yielded a composite z-score in assay [2] of 1.11.

(Values after PubChem BioAssay.)
